Z-score and composite z-score data for ten molecules are collected here from PubChem BioAssay.

The nature of test [1]: resazurin metabolic signal in HepG2 cells – cell-based, resazurin fluorescence, 24 h, PK04 Diversity Set, profiling panel (AID 1172). The settings on record: HepG2 viability, higher = more signal. (In general: Resazurin is reduced to fluorescent resorufin, in cell work by metabolically active cells.)
The nature of test [2]: budding yeast growth changes without added modifier – OD600, strain BY4716, 24 h, basal condition, primary screen (AID 1173). The settings on record: S. cerevisiae BY4716 growth, OD600, 24 h; higher = more signal, called active from +8 up or from −8 down.
Test [3] in a line: viability profiling in MM1S myeloma cells – cell-based, resazurin fluorescence, basal, 24 h, PK04 Diversity Set, profiling panel (AID 1174). The settings on record: higher = more signal, called active from +8 up or from −8 down.
Test [4] deals with Dihydroorotate dehydrogenase (quinone), mitochondrial (Plasmodium falciparum (isolate 3D7)) (UniProt Q08210). The test can be described thus: inhibition of P. falciparum DHODH – biochemical, C-terminal His tag, absorbance 600 nm, primary screen (AID 1175).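 Note: recombinant parasite enzyme with a five histidine tag at its C terminus.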 As to conditions: PfDHODH enzyme, DCIP absorbance 600 nm; higher = more signal, called active from +8 up or from −8 down.
Dihydroorotate dehydrogenase (quinone), mitochondrial (Plasmodium falciparum (isolate 3D7)), sequence (Q08210 whole entry, looked up): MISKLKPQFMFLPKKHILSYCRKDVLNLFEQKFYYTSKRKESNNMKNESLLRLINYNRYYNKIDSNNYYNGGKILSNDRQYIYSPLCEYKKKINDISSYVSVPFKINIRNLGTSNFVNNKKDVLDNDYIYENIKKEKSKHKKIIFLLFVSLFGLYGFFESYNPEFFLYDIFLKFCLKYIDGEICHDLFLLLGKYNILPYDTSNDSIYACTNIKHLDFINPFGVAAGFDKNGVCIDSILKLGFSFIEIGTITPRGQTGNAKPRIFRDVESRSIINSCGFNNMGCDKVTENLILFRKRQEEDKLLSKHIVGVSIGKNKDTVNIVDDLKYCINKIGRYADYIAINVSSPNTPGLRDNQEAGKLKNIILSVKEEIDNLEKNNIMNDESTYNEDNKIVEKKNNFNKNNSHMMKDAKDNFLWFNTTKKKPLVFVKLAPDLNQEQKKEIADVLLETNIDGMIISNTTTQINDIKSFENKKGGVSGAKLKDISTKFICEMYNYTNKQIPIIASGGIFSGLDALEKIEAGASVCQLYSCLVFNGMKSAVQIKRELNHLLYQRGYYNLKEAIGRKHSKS
Test [5] is described as follows: inhibition of PAO1 biofilm formation – strain PAO1, LB-PBS medium, absorbance 600 nm, primary screen (AID 1176). As to conditions: P. aeruginosa PAO1 growth/biofilm, A600, 12 h; higher = more signal.
The nature of test [6]: growth modulation of vineyard yeast isolate – strain RM11-1a, OD600, basal, 24 h, primary screen (AID 1177).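 Note: cultures grown under basal conditions with no added stressor.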 As to conditions: S. cerevisiae RM11-1a growth, OD600, 24 h; higher = more signal, called active from +8 up or from −8 down.
The nature of test [7]: growth of efflux-deficient E. coli DRC39 – strain DRC39, OD650, 24 h, E. coli filamentation inducers, primary screen (AID 1178).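 Note: growth measured as culture turbidity by optical density at 650 nm.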 The settings on record: E. coli DRC39 acrAB, higher = more signal, called active from +8 up or from −8 down.
Test [8] in a line: growth of efflux-deficient E. coli DRC39 – strain DRC39, OD650, 48 h, E. coli filamentation inducers, primary screen (AID 1179).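 Note: screen aims at cell division blockers that make cells filament.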 As to conditions: E. coli DRC39 delta-acrAB growth, higher = more signal, called active from +8 up or from −8 down.
A short description of test [9]: viability profiling in RPMI8226 myeloma cells – cell-based, resazurin fluorescence, basal, 24 h, PK04 Diversity Set, profiling panel (AID 1180).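 Note: RPMI8826 multiple myeloma cell line at 5000 cells per well.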 As to conditions: higher = more signal.
For test [10], the target named is E3 ubiquitin-protein ligase XIAP (Homo sapiens) (UniProt P98170). The test can be described thus: small molecules binding XIAP protein – biophysical, small-molecule microarray, fluorescence 635 nm, primary screen (AID 1181).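 Note: score merges 667 nm emission and signal to noise over triplicate slides.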 The settings on record: higher = more signal.
E3 ubiquitin-protein ligase XIAP (Homo sapiens), sequence (P98170 whole entry, looked up, the tested form may be a part): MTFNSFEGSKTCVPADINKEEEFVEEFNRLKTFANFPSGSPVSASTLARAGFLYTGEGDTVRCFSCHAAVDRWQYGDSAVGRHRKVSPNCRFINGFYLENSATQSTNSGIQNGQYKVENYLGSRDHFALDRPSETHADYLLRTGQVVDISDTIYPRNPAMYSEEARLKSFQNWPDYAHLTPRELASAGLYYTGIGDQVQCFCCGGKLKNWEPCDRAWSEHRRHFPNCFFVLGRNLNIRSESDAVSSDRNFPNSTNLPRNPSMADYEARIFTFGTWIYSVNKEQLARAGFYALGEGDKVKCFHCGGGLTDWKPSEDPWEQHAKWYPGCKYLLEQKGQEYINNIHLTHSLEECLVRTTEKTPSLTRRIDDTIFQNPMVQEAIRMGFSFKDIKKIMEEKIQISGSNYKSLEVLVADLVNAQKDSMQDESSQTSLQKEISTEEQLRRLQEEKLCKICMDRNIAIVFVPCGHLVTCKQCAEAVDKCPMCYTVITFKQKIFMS
Test [11] deals with XIP peptide (Xip251-270) binding. The test can be described thus: XIP fragment 251-270 binding compounds – biochemical, small-molecule microarray, fluorescence 635/667 nm, 0.1 µg/mL protein, primary screen (AID 1182). As to conditions: fluorescent protein binding, 635 nm, higher = more signal, called active from +8 up or from −8 down.
The test system of test [12] is XIP peptide (Xip251-270). Description: compounds binding XIP fragment 251-270 – biochemical, small-molecule microarray, fluorescence 635/667 nm, 0.5 µg/mL protein, primary screen (AID 1183). The settings on record: fluorescence 635 nm, higher = more signal.
Test [13] in a line: blood-stage malaria parasite viability loss – strain 3D7, DAPI fluorescence, 100 nL, primary screen (AID 1184).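 Note: parasites grown inside human red blood cells in medium with human serum.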 As to conditions: P. falciparum 3D7 growth, 3 d, higher = more signal.
In test [14] the target is Homeobox protein Hox-A13 (Mus musculus) (UniProt Q62424). Description: disruptors of Hoxa13 oligonucleotide interaction – biochemical, fluorescence polarization, labeled oligonucleotide, primary screen (AID 1185). As to conditions: Hoxa13:DNA binding, 15 min, higher = more signal, called active from +8 up or from −8 down.
Homeobox protein Hox-A13 (Mus musculus), sequence (Q62424 whole entry, looked up): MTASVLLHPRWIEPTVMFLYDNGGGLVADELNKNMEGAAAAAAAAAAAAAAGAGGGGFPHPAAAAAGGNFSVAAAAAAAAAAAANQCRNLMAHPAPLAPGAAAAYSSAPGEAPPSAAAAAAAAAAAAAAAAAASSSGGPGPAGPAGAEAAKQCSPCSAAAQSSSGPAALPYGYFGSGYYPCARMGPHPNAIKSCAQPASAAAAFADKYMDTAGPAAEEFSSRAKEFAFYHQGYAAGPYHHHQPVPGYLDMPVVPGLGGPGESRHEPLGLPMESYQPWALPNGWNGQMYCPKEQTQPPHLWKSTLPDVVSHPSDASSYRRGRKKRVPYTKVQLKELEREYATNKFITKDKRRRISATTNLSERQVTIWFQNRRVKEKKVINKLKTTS
Test [15] in a line: blockers of DNA damage checkpoint Chk1 activation – imaging, HeLa, hydroxyurea, phospho-Chk1 antibody, percent positive cells, primary screen (AID 1186). The settings on record: hydroxyurea-induced phospho-Chk1 immunofluorescence imaging, higher = more signal.
The nature of test [16]: blockers of DNA damage checkpoint Chk1 activation – imaging, HeLa, hydroxyurea, phospho-Chk1 nuclear intensity, primary screen (AID 1187). The settings on record: hydroxyurea-induced phospho-Chk1 immunofluorescence imaging, higher = more signal.

Calls of active or inactive are those of the source. Unless noted, the rule behind the calls is not given here.

As to `CCOC(=O)C[C@H]1[C@H](OC(=O)c2ccccc2-c2ccccc2)[C@@H](NC(=O)c2ccc3ccccc3n2)c2cc(OCCCO)ccc2N1C(=O)Cc1ccc(OC)cc1`, the z-score in [1] is -0.271; in [2], 0.64 (inactive); in test [3] it was -0.343 (inactive); in test [5], 0.413 (inactive); in test [6], -0.384 (inactive); in [7], -0.42 (inactive). Moreover, the z-score in test [8] was -0.281 (inactive); in [9], -0.0052; in test [13], -1.64; in test [14], -2.31 (inactive); in test [15], 0.332 (inactive); in test [16] it was -0.135 (inactive). Moreover, the composite z-score is 0.315 (inactive) in test [4], -0.408 in [10], -0.0195 (inactive) in test [11] and -0.203 in [12].
As for `CC1CC/C=C\[C@H]2OC34C=CCN(Cc5ccccc5)C(=O)[C@H]3N(C(CO)C(C)C)C(=O)[C@@H]4C2C(=O)O1` (stereo not given in full), the z-score in test [1] is 0.145; in test [2], 0.325 (inactive); in test [3], 0.325 (inactive); in test [5], 0.205 (inactive); in test [6], 0.558 (inactive); in test [7], 0.426 (inactive). Further, the z-score is 0.523 (inactive) in test [8]; 0.775 in test [9]; 0.597 in test [13]; -5.14 (inactive) in test [14]; -0.0785 (inactive) in [15]; -0.204 (inactive) in [16]. The composite z-score was -0.841 (inactive) in test [4], -0.211 in test [10], 0.0855 (inactive) in test [11] and -0.555 in test [12].
On to `[N-]=[N+]=Nc1ccccc1[C@@H]1OC(c2ccc(OCCCO)cc2)=N[C@]1(Cc1ccccc1)C(=O)O`, for which the z-score is 0.841 in test [1]; 0.307 (inactive) in test [2]; 0.492 (inactive) in test [3]; -0.664 (inactive) in test [5]; 2.5 (inactive) in test [6]; 2.46 (inactive) in test [7]. Further, the z-score was 0.921 (inactive) in test [8]; 0.514 in test [9]; -1.85 in test [13]; -4.29 (inactive) in test [14]; -0.178 (inactive) in test [15]; 0.168 (inactive) in [16]. Also, the composite z-score in test [4] is 1.72 (inactive); in test [10], 0.0269; in test [11] it was 0.315 (inactive); in test [12] it was 0.721.
Consider `CC(C)[Si]1(C(C)C)OCc2cc(C3CC3)nc(-c3ccc(Oc4ccccc4)cc3)c21`, for which the z-score in [1] is 0.467; in test [2] it was 1.64 (inactive); in test [3], 1.03 (inactive); in [5], 0.173 (inactive); in test [6] it was 2.12 (inactive); in [7], 0.362 (inactive). Also, the z-score in test [8] was 0.0518 (inactive); in test [9] it was -0.497; in test [13], -1.39; in test [14] it was -2.85 (inactive); in test [15], -0.48 (inactive); in test [16], -0.358 (inactive). In addition, the composite z-score in [4] is 0.483 (inactive); in test [10] it was -0.299; in test [11] it was -0.495 (inactive); in [12] it was -0.603.
For `COc1cc2c(cc1O)C(c1cccs1)N(Cc1cc3c(cc1Br)OCO3)CC2` (stereo not given), the z-score is -0.608 in test [1]; -1.4 (inactive) in test [2]; -0.511 (inactive) in [3]; -0.227 (inactive) in [5]; 0.488 (inactive) in [6]; -0.284 (inactive) in [7]. In addition, the z-score in test [8] was -1 (inactive); in test [9] it was -1.59; in test [13], -1.57; in test [14] it was -1.01 (inactive); in [15], -0.117 (inactive); in test [16], 0.128 (inactive). Also, the composite z-score in [4] is -1.88 (inactive); in test [10], 0.483; in test [11] it was -0.177 (inactive); in [12], 0.867.
`CC1CC/C=C\[C@H]2OC34C=CCN(c5ccc6ccccc6c5)C(=O)[C@H]3N(CCCO)C(=O)[C@@H]4C2C(=O)O1` (stereo not given in full): the z-score in test [1] was -0.829; in test [2] it was 0.723 (inactive); in test [3] it was -0.644 (inactive); in test [5], -0.829 (inactive); in test [6], 0.822 (inactive); in [7], -0.587 (inactive). Moreover, the z-score in test [8] was -0.723 (inactive); in [9], 0.0719; in [13], 0.293; in [14], -5.63 (inactive); in test [15], 0.486 (inactive); in test [16], 0.104 (inactive). Besides, the composite z-score was 0.676 (inactive) in test [4], 0.275 in test [10], -0.103 (inactive) in test [11] and 0.327 in test [12].
On to `Cc1ccc(S[C@]2(C(=O)NCC(F)(F)F)CC(=O)N(Cc3cc(C(F)(F)F)cc(C(F)(F)F)c3)[C@@H]2c2ccc(CO)cc2I)cc1`, for which the z-score in [1] was 1.02; in test [2], -3.16 (inactive); in test [3], -1.99 (inactive); in test [5], -0.522 (inactive); in test [6], -0.974 (inactive); in test [7], -0.301 (inactive). The z-score in test [8] is -0.0582 (inactive); in [9], -2.03; in [13] it was -0.609; in test [14], -2.68 (inactive); in [15], 0.427 (inactive); in [16] it was 0.684 (inactive). Moreover, the composite z-score in [4] was -0.845 (inactive); in [10], -0.325; in test [11], 1.46 (inactive); in [12] it was 0.981.
`O=C(NCCN1CCOCC1)[C@@H]1c2ccccc2C(=O)N(C2Cc3ccccc3C2)[C@H]1c1ccc(CO)cc1`: the z-score in test [1] was -0.174; in [2], -0.633 (inactive); in test [3], 0.886 (inactive); in [5], 0.404 (inactive); in test [6] it was -1.44 (inactive); in [7], 0.638 (inactive). Moreover, the z-score is 1.07 (inactive) in [8]; 0.142 in [9]; -0.98 in test [13]; -3.28 (inactive) in [14]; -0.61 (inactive) in test [15]; -0.411 (inactive) in [16]. The composite z-score in test [4] is -1.79 (inactive); in [10], 0.164; in [11], 1.54 (inactive); in [12], 0.584.
Consider `C=C[C@H]1C(C(=O)OCC)=CC[C@@H](c2ccccc2)N1S(=O)(=O)c1ccc(C)cc1`, for which the z-score was 0.149 in test [1]; 1.32 (inactive) in test [2]; -0.172 (inactive) in test [3]; 0.257 (inactive) in test [5]; 1.39 (inactive) in [6]; -0.621 (inactive) in test [7]. The z-score in test [8] is -0.183 (inactive); in test [9], -0.667; in [13] it was -1.89; in test [14], -2.34 (inactive); in test [15], -0.229 (inactive); in [16], -0.732 (inactive). Also, the composite z-score was 0.319 (inactive) in test [4], 0.199 in test [10], 0.413 (inactive) in test [11] and 0.635 in test [12].
In the case of `C=C(C(=O)CC[C@H](OC(=O)c1ccccc1-c1ccccc1C(=O)O)c1cccc(OCCO)c1)C(C)C`, the z-score in test [1] is -0.862; in test [2] it was -0.907 (inactive); in test [3], -0.69 (inactive); in test [5], 0.804 (inactive); in [6], -0.427 (inactive); in test [7] it was -1.08 (inactive). Moreover, the z-score is -1.03 (inactive) in [8]; -0.69 in test [9]; -2.12 in [13]; -5.93 (inactive) in test [14]; 0.442 (inactive) in test [15]; -0.51 (inactive) in [16]. For the same molecule, the composite z-score is -0.23 (inactive) in test [4], 0.0617 in test [10], -0.145 (inactive) in [11] and 0.232 in test [12].
